What all share (test): PBM binding z-score (relative to random genomic background probes); higher = stronger binding; sequences stand for … in GC…GCGATTGACAGCGTAGAATGAAGG
Experiment [1] has as its system FXR:RXRa (NR concentration 270 nM, RXRa partner concentration 90 nM). An outline of the steps:
(§1)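 Binding z-scores take random background probes as their reference. They come from custom Agilent 4×180K protein-binding microarrays incubated 1 h with ligand-free nuclear receptor dimers, with antibodies against each partner (one per run) detecting binding. Scanned fluorescence was regression-normalized.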

Experiment [2] concerns LXRa:RXRa (NR concentration 270 nM, RXRa partner concentration 90 nM). An outline of the steps:
as §1

Experiment [3] deals with LXRa homodimer (NR concentration 270 nM). An outline of the steps:
as §1

Experiment [4] has as its system LXRb:RXRa (NR concentration 270 nM, RXRa partner concentration 90 nM). An outline of the steps: as §1
In experiment [5] the test system is LXRb homodimer (NR concentration 270 nM). In short, it runs like this:
as §1

For experiment [6], the system named is PPARa:RXRa (NR concentration 270 nM, RXRa partner concentration 90 nM). An outline of the steps:
as §1

In experiment [7] the test system is PPARg:RXRa (NR concentration 180 nM, RXRa partner concentration 90 nM). An outline of the steps:
as §1

Experiment [8] relates to PPARg:RXRa 270nM:90nM, anti-RXR (NR concentration 270 nM, RXRa partner concentration 90 nM). An outline of the steps: as §1
The subject of experiment [9] is PPARg:RXRa 30nM:10nM, anti-RXR (NR concentration 30 nM, RXRa partner concentration 10 nM). In short, it runs like this:
as §1

Experiment [10] relates to PPARg:RXRa 90nM:30nM, anti-RXR (NR concentration 90 nM, RXRa partner concentration 30 nM). An outline of the steps:
as §1

For experiment [11], the system named is PPARg:RXRa DBDmut IVT, anti-RXR (DBD mutation: RXRa K156A/R161A, NR concentration 270 nM, RXRa partner concentration 90 nM). In short, it runs like this:
as §1

Experiment [12] deals with PPARg:RXRa IVT, anti-PPARg (NR concentration 270 nM, RXRa partner concentration 90 nM). An outline of the steps:
as §1

Experiment [13] has as its system PPARg DBDmut:RXRa IVT, anti-PPARg (DBD mutation: PPARg1 K132A/R137A, NR concentration 270 nM, RXRa partner concentration 90 nM). An outline of the steps: as §1
In experiment [14] the test system is PPARg DBDmut IVT, anti-PPARg (DBD mutation: PPARg1 K132A/R137A, NR concentration 270 nM). In short, it runs like this: as §1
For experiment [15], the system named is PPARg homodimer (NR concentration 180 nM). In short, it runs like this: as §1
Experiment [16] has as its system PXR:RXRa (NR concentration 270 nM, RXRa partner concentration 90 nM). An outline of the steps: as §1
The subject of experiment [17] is PXR homodimer (NR concentration 270 nM). In short, it runs like this: as §1
Experiment [18] relates to RARa:RXR (NR concentration 270 nM, RXRa partner concentration 90 nM). In short, it runs like this: as §1
In experiment [19] the test system is RARa homodimer (NR concentration 270 nM). In short, it runs like this:
as §1

For experiment [20], the system named is RARb:RXRa (NR concentration 270 nM, RXRa partner concentration 90 nM). An outline of the steps:
as §1

Turning to CCTTCTGGGCCAAAAAGGTCATTGATGCCGATAA, the PBM binding z-score in experiment [1] came out at 3.46; in experiment [2], 4.33; in experiment [3] it was 2.97; in experiment [4], 3.9; in experiment [5], 0.645; in experiment [6], 4.48. Further, the PBM binding z-score is 2.52 in experiment [7]; 3.9 in experiment [8]; 1.16 in [9]; 2.59 in [10]; 3.91 in experiment [11]; 3.68 in experiment [12]. Also, the PBM binding z-score is -0.102 in experiment [13]; -0.685 in experiment [14]; 3.67 in experiment [15]; 4.74 in experiment [16]; 4.12 in experiment [17]; 5.1 in experiment [18]. For the same sequence, the PBM binding z-score in [19] is 1.14; in experiment [20] it was 3.83.
For TCTATTAGTTGATTAGAGCAACCGAAACAGCGGA, the PBM binding z-score in experiment [1] is 0.47; in experiment [2], 0.476; in experiment [3], 0.0625; in experiment [4], 0.326; in [5], 0.361; in [6] it was 0.484. For the same sequence, the PBM binding z-score in [7] is -0.0852; in experiment [8] it was 1.56; in experiment [9], 3.21; in [10], 2.38; in experiment [11], 1.66; in experiment [12] it was 0.345. The PBM binding z-score was 0.782 in experiment [13]; 0.622 in [14]; -0.0743 in [15]; 0.128 in experiment [16]; -0.0101 in [17]; 0.143 in experiment [18]. The PBM binding z-score in experiment [19] was determined as 0.166; in [20] it was 0.00144.
As for CCGACTGGGGCAGAAAGTTTACCATACCATCCGG, the PBM binding z-score in [1] is -0.706; in experiment [2], -0.595; in [3] it was -0.267; in experiment [4], -0.494; in [5] it was -0.896; in experiment [6] it was -0.213. Besides, the PBM binding z-score in experiment [7] is 0.681; in experiment [8] it was 0.251; in experiment [9] it was -0.507; in [10], -0.116; in experiment [11] it was 1.85; in [12], 0.907. Further, the PBM binding z-score was -1.52 in [13]; -1.73 in experiment [14]; 0.00802 in experiment [15]; -0.282 in experiment [16]; 0.645 in experiment [17]; -0.677 in [18]. Also, the PBM binding z-score in experiment [19] is -0.166; in experiment [20], 0.775.
On to TCAGACAGGTGAAAGTAACTCAGGTACGCAGTCG, for which the PBM binding z-score in experiment [1] is 0.453; in experiment [2], 0.738; in experiment [3], -0.345; in [4] it was 0.85; in experiment [5], -0.276; in experiment [6], 1.32. For the same sequence, the PBM binding z-score was 0.821 in [7]; 2.21 in experiment [8]; 4.08 in experiment [9]; 2.92 in [10]; 2.49 in [11]; 1 in experiment [12]. Also, the PBM binding z-score is 0.398 in experiment [13]; 0.588 in [14]; 0.14 in experiment [15]; 0.584 in experiment [16]; 0.498 in experiment [17]; 0.768 in experiment [18]. Further, the PBM binding z-score in experiment [19] was 0.295; in [20] it was 0.907.
As to CTCGAAACGTCGTGCTCAGGTGAGTATACCAAAC, the PBM binding z-score was -0.453 in experiment [1]; -0.656 in [2]; -0.383 in experiment [3]; -0.688 in experiment [4]; -0.52 in experiment [5]; -0.553 in [6]. The PBM binding z-score in experiment [7] is -0.362; in [8], -0.781; in experiment [9], -0.655; in experiment [10] it was -0.34; in experiment [11] it was -0.582; in [12], -0.171. The PBM binding z-score in experiment [13] is -0.256; in [14], 0.311; in experiment [15], -0.393; in experiment [16] it was -0.468; in [17] it was -0.608; in experiment [18], -0.466. Besides, the PBM binding z-score is -0.557 in [19] and -0.265 in experiment [20].
On to GCAGACAGGTGATACGCAGGTAACTCAGGGTGGC, for which the PBM binding z-score in [1] was -0.378; in experiment [2] it was -0.342; in experiment [3] it was -0.563; in experiment [4], -0.687; in experiment [5], -1.16; in [6] it was -0.129. The PBM binding z-score in experiment [7] was 0.508; in experiment [8], -0.512; in experiment [9], -0.33; in experiment [10] it was -0.762; in [11] it was -0.192; in experiment [12], -0.471. Also, the PBM binding z-score is -0.737 in experiment [13]; -0.846 in experiment [14]; -0.0293 in experiment [15]; -0.424 in [16]; -0.57 in [17]; 0.0928 in [18]. In addition, the PBM binding z-score was -0.408 in experiment [19] and -0.253 in experiment [20].

The values are drawn from the supplement of paper PMC6555819.
